Experimental findings from PubChem BioAssay (NCI) are described below.

Assay [1] is described as follows: NCI Yeast Anticancer Drug Screen. Data for the rad50 strain (AID 155).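 Further: 0% = growth of vehicle-only cultures of the same strain.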 As to conditions: S. cerevisiae rad50 strain growth inhibition, hits give high values. The method, boiled down:
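Inhibition values express reduced yeast growth in compound-treated cultures relative to vehicle-treated controls.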

Assay [2] is described as follows: NCI Yeast Anticancer Drug Screen. Data for the mec2-1 strain (AID 157). As to conditions: S. cerevisiae mec2-1 strain, hits give high values. The method, boiled down:
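Yeast mec2-1 mutant treated with compound. Readout: growth inhibition vs vehicle controls.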

Assay [3] can be described thus: NCI Yeast Anticancer Drug Screen. Data for the sgs1 mgt1 strain (AID 161).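 Further: 0% = growth of cultures given vehicle only.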 As to conditions: S. cerevisiae sgs1 mgt1 strain, hits give high values. The method, boiled down: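 Mutant yeast exposed to compound; growth scored against vehicle-only wells.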
Assay [4] in a line: NCI Yeast Anticancer Drug Screen. Data for the cln2 rad14 strain (AID 165).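 Further: 0% = growth equal to vehicle treated cultures.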 As to conditions: S. cerevisiae cln2 rad14 strain, hits give high values. The method, boiled down:
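cln2 rad14 yeast strain; compound exposure; growth inhibition read vs vehicle controls.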

The nature of assay [5]: NCI Yeast Anticancer Drug Screen. Data for the bub3 strain (AID 167). As to conditions: S. cerevisiae bub3 mutant strain, hits give high values. The method, boiled down: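 Steps: expose the mutant yeast strain to compound; grow alongside vehicle-treated cultures; measure growth; express inhibition against the vehicle cultures.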
Assay [6] in a line: NCI Yeast Anticancer Drug Screen. Data for the mlh1 rad18 strain (AID 175). Conditions: S. cerevisiae mlh1 rad18 strain growth inhibition, hits give high values. Summed up:
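Yeast w/ defined DNA-repair lesions; compound exposure; growth vs vehicle controls → % inhibition.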

The mark [7] stands for this setting: at 5.0 µM (retest, dose inferred, filed as 0.5).
Where [8] appears, read: at 50.0 µM (retest, dose inferred, filed as 5.0).

Structures are written as SMILES. The panel holds about 79,000 compounds, 15% with a hit somewhere; the sample as a whole holds those more often. Unmarked numbers belong to inactive results. Active and inactive are the calls of the source. No stated cut-off is given here; in the data, active means growth inhibition above about 70%; inactive means the rest.

`CC(=O)NC1CCCCC1c1ccc(C2CCCCC2NC(C)=O)cc1` (configuration not stated): the growth inhibition in assay [1] (setting [7]) was -8%; in assay [1] (setting [8]) it was 3%; in assay [1] (at 50.0 µM), -11.9%; in assay [2] (setting [7]), -8%; in assay [2] (setting [8]) it was 9%; in assay [2] (at 50.0 µM), -9.3%. In addition, the growth inhibition in assay [3] (setting [7]) is -4%; in assay [3] (setting [8]) it was 19%; in assay [3] (at 50.0 µM), 5.3%; in assay [4] (setting [7]) it was -69%; in assay [4] (setting [8]) it was -6%; in assay [4] (at 50.0 µM), 66.8%. Further, the growth inhibition was -4% in assay [5] (setting [7]); 1% in assay [5] (setting [8]); -2.45% in assay [5] (at 50.0 µM); 3% in assay [6] (setting [7]); 3% in assay [6] (setting [8]); 1.9% in assay [6] (at 50.0 µM).

With `O=C(Nc1nc2c(ncn2C2CC(OC(=O)c3ccccc3)C(COC(=O)c3ccccc3)O2)c(=O)[nH]1)c1ccccc1` (configuration not stated), the growth inhibition in assay [1] (setting [7]) is 3%; in assay [1] (setting [8]), 5%; in assay [1] (at 50.0 µM), 55.5%; in assay [2] (setting [7]), 8%; in assay [2] (setting [8]) it was 12%; in assay [2] (at 50.0 µM), 38.5%. Besides, the growth inhibition in assay [3] (setting [7]) was -16%; in assay [3] (setting [8]), 33%; in assay [3] (at 50.0 µM), 69.6%; in assay [4] (setting [7]), 6%; in assay [4] (setting [8]), 18%; in assay [4] (at 50.0 µM) it was 66.4%. The growth inhibition in assay [5] (setting [7]) is 7%; in assay [5] (setting [8]), 10%; in assay [5] (at 50.0 µM), 57.6%; in assay [6] (setting [7]) it was 9%; in assay [6] (setting [8]) it was 12%; in assay [6] (at 50.0 µM), 60%.

For `O=C(O)CCC12CCCCC1=NC1(CCCCC1)NC2=O` (configuration not stated), the growth inhibition in assay [1] (setting [7]) was 2%; in assay [1] (setting [8]), 6%; in assay [1] (at 50.0 µM), 10.6%; in assay [2] (setting [7]), -2%; in assay [2] (setting [8]), -1%; in assay [2] (at 50.0 µM), 44.6%. Also, the growth inhibition in assay [3] (setting [7]) was 3%; in assay [3] (setting [8]), 4%; in assay [3] (at 50.0 µM) it was 72.7% (active); in assay [4] (setting [7]), 4%; in assay [4] (setting [8]), 3%; in assay [4] (at 50.0 µM), 18.1%. For the same molecule, the growth inhibition in assay [5] (setting [7]) is 1%; in assay [5] (setting [8]) it was 2%; in assay [5] (at 50.0 µM), 67%; in assay [6] (setting [7]), 1%; in assay [6] (setting [8]), 7%; in assay [6] (at 50.0 µM), 55.6%.

Consider `O=[N+]([O-])c1ccccc1C(c1ccc2ccccc2c1O)N1CCOCC1` (configuration not stated), for which the growth inhibition in assay [1] (setting [7]) was 99% (active); in assay [1] (setting [8]) it was 95% (active); in assay [1] (at 50.0 µM), 97.5% (active); in assay [2] (setting [7]) it was 100% (active); in assay [2] (setting [8]) it was 97% (active); in assay [2] (at 50.0 µM), 97.8% (active). In addition, the growth inhibition in assay [3] (setting [7]) was 99% (active); in assay [3] (setting [8]), 98% (active); in assay [3] (at 50.0 µM), 94.8% (active); in assay [4] (setting [7]), 78% (active); in assay [4] (setting [8]) it was 96% (active); in assay [4] (at 50.0 µM), 97% (active). The growth inhibition was 99% (active) in assay [5] (setting [7]); 97% (active) in assay [5] (setting [8]); 95.8% (active) in assay [5] (at 50.0 µM); 98% (active) in assay [6] (setting [7]); 97% (active) in assay [6] (setting [8]); 95.4% (active) in assay [6] (at 50.0 µM).

As to `O=C(O)/C=C\C(=O)Nc1ccc2c(c1)C(=O)c1cc(F)ccc1-2`, the growth inhibition in assay [1] (setting [7]) is 10%; in assay [1] (setting [8]) it was 20%; in assay [1] (at 50.0 µM), 29%; in assay [2] (setting [7]), -1%; in assay [2] (setting [8]), -7%; in assay [2] (at 50.0 µM), -2.7%. The growth inhibition in assay [3] (setting [7]) was -4%; in assay [3] (setting [8]), 19%; in assay [3] (at 50.0 µM) it was -5.2%; in assay [4] (setting [7]), -6%; in assay [4] (setting [8]) it was 6%; in assay [4] (at 50.0 µM), 68.2%. For the same molecule, the growth inhibition is -2% in assay [5] (setting [7]); 2% in assay [5] (setting [8]); -36.6% in assay [5] (at 50.0 µM); 8% in assay [6] (setting [7]); 17% in assay [6] (setting [8]); 4.5% in assay [6] (at 50.0 µM).

For `CCOc1ccc(/C=N\NC(=O)c2ccco2)cc1OCC`, the growth inhibition was -6% in assay [1] (setting [7]); 4% in assay [1] (setting [8]); 59.8% in assay [1] (at 50.0 µM); -3% in assay [2] (setting [7]); -2% in assay [2] (setting [8]); 94% (active) in assay [2] (at 50.0 µM). Further, the growth inhibition in assay [3] (setting [7]) was -3%; in assay [3] (setting [8]), 11%; in assay [3] (at 50.0 µM), 47.7%; in assay [4] (setting [7]) it was -23%; in assay [4] (setting [8]), -22%; in assay [4] (at 50.0 µM), 67%. Moreover, the growth inhibition was -11% in assay [5] (setting [7]); -22% in assay [5] (setting [8]); 92.6% (active) in assay [5] (at 50.0 µM); -2% in assay [6] (setting [7]); -12% in assay [6] (setting [8]); 44.6% in assay [6] (at 50.0 µM).

For the molecule `C1=C(c2ccccc2)OC(c2ccccc2)=C[P+]1(c1ccccc1)c1ccccc1`, the growth inhibition in assay [1] (setting [7]) was 96% (active); in assay [1] (setting [8]) it was 98% (active); in assay [1] (at 50.0 µM) it was 92.1% (active); in assay [2] (setting [7]), 98% (active); in assay [2] (setting [8]), 99% (active); in assay [2] (at 50.0 µM), 90.8% (active). The growth inhibition is 99% (active) in assay [3] (setting [7]); 99% (active) in assay [3] (setting [8]); 91% (active) in assay [3] (at 50.0 µM); 93% (active) in assay [4] (setting [7]); 99% (active) in assay [4] (setting [8]); 86.8% (active) in assay [4] (at 50.0 µM). The growth inhibition was 97% (active) in assay [5] (setting [7]); 99% (active) in assay [5] (setting [8]); 93% (active) in assay [5] (at 50.0 µM); 95% (active) in assay [6] (setting [7]); 98% (active) in assay [6] (setting [8]); 92.7% (active) in assay [6] (at 50.0 µM).

With `C1=C(CC2=C[P+](c3ccccc3)(c3ccccc3)C=C(c3ccccc3)O2)OC(c2ccccc2)=C[P+]1(c1ccccc1)c1ccccc1`, the growth inhibition in assay [1] (setting [7]) is 17%; in assay [1] (setting [8]), 96% (active); in assay [1] (at 50.0 µM), 87.4% (active); in assay [2] (setting [7]), 8%; in assay [2] (setting [8]), 98% (active); in assay [2] (at 50.0 µM), 88% (active). The growth inhibition in assay [3] (setting [7]) was 35%; in assay [3] (setting [8]) it was 98% (active); in assay [3] (at 50.0 µM) it was 86.2% (active); in assay [4] (setting [7]), 25%; in assay [4] (setting [8]), 98% (active); in assay [4] (at 50.0 µM), 85.4% (active). For the same molecule, the growth inhibition in assay [5] (setting [7]) is 32%; in assay [5] (setting [8]), 98% (active); in assay [5] (at 50.0 µM), 90.5% (active); in assay [6] (setting [7]), 6%; in assay [6] (setting [8]) it was 95% (active); in assay [6] (at 50.0 µM) it was 90.8% (active).

With `CCC1CCC2C3CC=C4CC(OC(C)=O)C(N)CC4(C)C3CCC12C` (configuration not stated), the growth inhibition in assay [1] (setting [7]) was 6%; in assay [1] (setting [8]), 96% (active); in assay [1] (at 50.0 µM) it was 93% (active); in assay [2] (setting [7]), 9%; in assay [2] (setting [8]) it was 94% (active); in assay [2] (at 50.0 µM), 92.3% (active). Besides, the growth inhibition was 4% in assay [3] (setting [7]); 93% (active) in assay [3] (setting [8]); 89.2% (active) in assay [3] (at 50.0 µM); 45% in assay [4] (setting [7]); 95% (active) in assay [4] (setting [8]); 91.3% (active) in assay [4] (at 50.0 µM). For the same molecule, the growth inhibition is -5% in assay [5] (setting [7]); 95% (active) in assay [5] (setting [8]); 85.6% (active) in assay [5] (at 50.0 µM); 12% in assay [6] (setting [7]); 94% (active) in assay [6] (setting [8]); 91.8% (active) in assay [6] (at 50.0 µM).
